# Unmarked numbers belong to inactive results.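 How the source made its calls: active means viability increase at or above a cutoff of the median across tested compounds plus 3 SD (cut at about 8.5% in these data, passing the limit was not always enough); inconclusive means some gains above the cutoff, reason not given; inactive means the rest.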
# Experiment: viability gain of MRP-1-high H69AR cells under doxorubicin, pilot screen, MRP-1 activator project, CellTiter-Glo, duplicate (AID 807);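 further: compound pretreatment 18-22 h then 72 h combined with doxorubicin; 0% = doxorubicin alone and 100% = vehicle without doxorubicin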
# Conditions: H69AR viability with doxorubicin, CellTiter-Glo luminescence; at 10 µM; stronger effect = higher value
row,Compound,viability increase
1,CCCOC(=O)c1ccc(NC(=O)CCC(=O)OCC)cc1,-0.37%
2,Cc1ccc(-c2nn(-c3ccccc3)cc2C2SCC(=O)N2Cc2ccccc2)o1 (configuration not stated),-0.06%
3,CN(C)c1ccc(-c2noc(C3CCN(S(=O)(=O)c4cccc(Cl)c4)CC3)n2)cc1,3.01%
4,COc1cc(OC)c(NC(=O)CS(=O)(=O)Cc2nc(-c3ccc(C)cc3)oc2C)cc1Cl,-1.21%
5,COC(=O)c1c(NC(=O)C2CC2)sc2c1CCCC2,-4.82%
6,C(#Cc1ccccc1)CN1CCN(c2ccccn2)CC1,-1.2%
7,CCN1CCN(CC(=O)Nc2cccc(C)c2)C(=O)C1=O,-1.01%
8,CN(C)c1ccc(CN(C)C2CCCCC2)cc1,-1.65%
9,Cc1c(S(=O)(=O)N2CCc3ccccc3C2)c(=O)n(C)c(=O)n1C,-0.16%
10,CCOC(=O)C1Cn2c(nc3c(c2=O)C2(CCCC2)Cc2ccccc2-3)S1 (configuration not stated),-3.9%
11,Cc1cccc(-c2noc(CN(C(=O)c3c(-c4ccccc4Cl)noc3C)C(C)C)n2)c1,-3.28%
12,CCOC(=O)c1cc2c(=O)n3ccccc3nc2n(Cc2ccco2)c1=NC(=O)c1cccnc1,3.61%
13,Cc1ccc(C)c(C(=O)Nc2c(C(N)=O)oc3ccccc23)c1,-3%
14,Clc1ccccc1-c1nnc2sc(-c3ccncc3)nn12,-3.61%
15,COC(=O)c1ccc2c(c1)N(Cc1ccccc1F)C(=O)c1ccccc1S2=O (configuration not stated),-4.03%
16,CCOc1ccccc1C(=O)Nc1ccc2nc(N3CCN(c4ncccn4)CC3)cc(C)c2c1,-7.45%

row,Compound,viability increase
1,COc1ccccc1-n1c(CNC(=O)c2ccccc2)nnc1SCC(=O)Nc1nnc(C)s1,-0.83%
2,CCOC(=O)C1=C(N)OC2=C(C(=O)CC(C)(C)C2)C1C1CCCCC1 (configuration not stated),-1.22%
3,CCCc1nnc(NC(=O)c2ccncc2)s1,0.44%
4,CC(C)Oc1ccc(NC(=O)Oc2ccccc2)cc1,-0.53%
5,CCOC(=O)c1[nH]c(C)c(C(=O)N2CCOCC2)c1C,-0.92%
6,Nc1ccc(S(=O)(=O)N2CCCc3ccccc32)cc1,-3.42%
7,COc1cccc(CSc2nc3sc(C)c(C)c3c(=O)n2Cc2ccco2)c1,0.35%
8,CCc1ccccc1S(=O)(=O)Cc1ccc(C(=O)N2CCN(c3ccccc3OC)CC2)o1,-2.86%
9,COc1ccc(OCCn2c(NC(=O)c3ccco3)nc3ccccc32)cc1,-6.84%
10,COc1cc2c(cc1OC)C(C)N(C(=O)c1cc3ccccc3o1)CC2 (configuration not stated),-3.13%
11,O=C(Cn1c(=O)sc2ccccc21)NCc1ccccn1,-1.78%
12,COc1ccc(-c2noc(-c3cc(C)cc(C)c3)n2)cc1OC,4.05%
13,CCn1c(C(C)NC(=O)c2cccc(C)c2)nc2ccccc21 (configuration not stated),-2.68%
14,CN1CSC2=C(C#N)C(c3cccc(OCc4ccccc4)c3)CC(=O)N2C1 (configuration not stated),-4.67%
15,Cc1cccc(N2CCN(C(=O)c3cc4c(C)nc5ccccc5c4o3)CC2)c1C,4.84%
16,c1ccc(CNc2ncnc3nc[nH]c23)nc1,-1.52%
